Data reported in PubChem BioAssay (NCI).
This is part of a sample that, as a whole, favours compounds with a hit. Of some 83,000 tested, about 20% had one in any assay.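 Activity criterion: percent growth below 10, measured after cells in 96-well plates were exposed to a single compound concentration for 48 hours.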 Values without a mark were called inactive. The source made the active and inactive calls.

Columns and labels:
Experiment in all cases: NCI-60 one-dose screen, 48 h (100 = growth as untreated, 0 = no growth, -100 = all killed)
Details in all cases: 10 µM
SK-MEL-2 melanoma = system: SK-MEL-2 melanoma
EKVX NSCLC = system: EKVX NSCLC
SN12C renal = system: SN12C renal
UO-31 renal = system: UO-31 renal
TK-10 renal = system: TK-10 renal
ACHN renal = system: ACHN renal
CAKI-1 renal = system: CAKI-1 renal
A498 renal = system: A498 renal
MOLT-4 leukemia = system: MOLT-4 leukemia
CCRF-CEM leukemia = system: CCRF-CEM leukemia

| Structure (SMILES) | growth (SK-MEL-2 melanoma) | growth (EKVX NSCLC) | growth (SN12C renal) | growth (UO-31 renal) | growth (TK-10 renal) | growth (ACHN renal) | growth (CAKI-1 renal) | growth (A498 renal) | growth (MOLT-4 leukemia) | growth (CCRF-CEM leukemia) |
| --- | --- | --- | --- | --- | --- | --- | --- | --- | --- | --- |
| CCCn1c(=O)c2[nH]c(-c3ccc(OCc4nc5ccc(F)cc5[nH]4)cc3)nc2n(CCC)c1=O | 28.6% | 34.4% | -20.1% (active) | -78.7% (active) | -3.59% (active) | -56.6% (active) | 6.55% (active) | -85.8% (active) | 24.7% |  |
| CCN1CCN(Cc2ccc(C(=O)Nc3cccc(-c4cn(-c5ccc6oc(=O)ccc6c5)nn4)c3)cc2C(F)(F)F)CC1 | 66.1% | -100% (active) | -100% (active) | -100% (active) | -100% (active) | -100% (active) | 8.59% (active) | -100% (active) | -29.8% (active) | -21% (active) |
| O=C(Cn1nc(-c2ccccc2)ccc1=O)NN1C(=O)c2ccccc2C1=O | 104% | 101% | 123% | 85.8% | 105% | 99% | 95.3% | 103% | 108% |  |
| COC1=C[C@@]23CCC(=O)N2CCc2cc4c(cc2[C@H]3[C@H]1OC(=O)C(C)(C)O)OCO4 | 104% | 97.2% | 96.5% | 87.5% | 97.7% | 103% | 95.6% | 108% | 86.7% | 99.3% |
| CSc1nc(-c2cccc(C)c2)c2cc(-c3ccccc3)n(C)c2n1 | 12.2% | 18.4% | 20% | 29.8% | 58.1% | 32.4% | 26.2% | 65.5% | 16.8% | 17.5% |
| Cc1ccc(-c2nc(Nc3ccccc3C(=O)O)c3ccccc3n2)cc1 | 5.75% (active) | 13.1% | 22.2% | 12.6% | 58.9% | 7.89% (active) | 21.1% | 21.6% | 10.9% | 12.8% |
| NS(=O)(=O)c1ccc(NC(=O)CSc2ccc(-c3ccc(Cl)cc3)nn2)c(Br)c1 | 82.9% | 47.4% | 39.1% | 91% | 94.6% | 24.7% | 67% | 0.192% (active) | 90.6% |  |
| O=C(CSc1nnc(-c2ccc3nc(-c4ccc(Cl)cc4)[nH]c3c2)o1)Nc1ccc(Cl)cc1 | -25.2% (active) | 5.97% (active) | -93.7% (active) | -45.4% (active) | 50.7% | -89.7% (active) | -35.6% (active) | 26% | -4.88% (active) | -1.24% (active) |
| O=C1CCC(N2Cc3cc(NC(=O)COc4ccccc4)ccc3C2=O)C(=O)N1 (centres undefined) | 98.3% | 78.6% | 73.6% | 28.5% | 66% | 91.9% | 92.3% | 75.1% | 11.5% | 22.7% |
| Clc1cccc(N/N=C/c2c[nH]c3ccccc23)n1 | 73.3% | 32.4% | 16.8% | 10.4% | 71.7% | 44.7% | 35.5% | 75.7% | 23.8% |  |
| O=C(NC(=S)N1CCN(c2ncnc3c2cnn3-c2ccccc2)CC1)c1ccc(Cl)cc1 | 88.8% | 62.7% | 28.3% | 40% | 109% | 24.5% | 27.7% | 68.4% | 81.6% |  |
| O=C(Nc1cccc(-c2cn(-c3ccc4oc(=O)ccc4c3)nn2)c1)Nc1cc(C(F)(F)F)cc(C(F)(F)F)c1 | 29.6% | 13.5% | 24.6% | 30.9% | 50.9% | 12.5% | 36.2% | 19.6% | 11.7% | 27.1% |
| N#Cc1ccc(-c2nn(-c3ccc(C(=O)O)cc3)cc2CNc2cccc(Br)c2)cc1 | 71.7% | 65.9% | 59.2% | 60.5% | 102% | 66.8% | 73.4% | 94.5% | 23.9% | 23.7% |
| Cc1ccc(C(=O)CSc2nnc(-c3c[nH]c4ccccc34)n2-c2ccccc2)cc1 | 84.7% | 53% | 24.9% | 30.3% | -2.18% (active) | 20.4% | 12.4% | 85.8% | 61.7% | 60.8% |
| COC[C@@H](CC(C)C)N=C1NC(=O)/C(=C/c2ccc3ncsc3c2)N1 | -70.7% (active) | 17.8% | 13.6% | -12.7% (active) | 27.8% | 6.22% (active) | 4.39% (active) | -7.78% (active) | 11.1% |  |
